About 1,600 (39%) of roughly 4,100 compounds were called active. Another 25% or so got no clear call; they are omitted. The call rests on the fitted dose curve; in most records, active means well fitted inhibition curve with a large enough effect; inconclusive means small, poorly fitted or top-dose-only effect; inactive means no such curve, though single readings can be large or run the other way. The list shows a part of the results.
experiment: qHTS Validation assay for Inhibitors of Plasmodium falciparum Dd2 growth in vitro; further: nearly all actives have a fitted effect of over 70% in size; settings: P. falciparum Dd2 in RBCs, SYBR Green growth, 72 h; series mostly up to 28.7 µM; activity change, negative = inhibition: at the top concentration
Outline: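 P. falciparum Dd2-infected red blood cells (2.5% hematocrit, 0.3% parasitemia) grown 72 h at 37 °C under 5% O2 with compounds in a titration, 29 uM to 0.5 nM final. Growth read as SYBR Green-1 fluorescence after ~16 h lysis; artesunate 300 nM as positive control.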
On the % scale 0 is the no-effect control and ±100 the full control effect; potency means the concentration at half of the fitted maximal effect.

| SMILES | activity change, negative = inhibition | Potency |
| --- | --- | --- |
| CCOc1ccc(/C=C/C(=O)Nc2ccc3nc(N(CC)CC)cc(C)c3c2)cc1OC |  | 1.88 µM (active) |
| C=C(C)COc1ccc(-c2ncnc(C(F)(F)F)c2-c2ccc(OC)cc2)c(O)c1 |  | 2.99 µM (active) |
| O=C(c1cccs1)N1CCC(O)(c2ccccc2)[C@H](N2CCCC2)C1 (stereo partly specified) |  | 9.44 µM (active) |
| O=C(Nc1ccc(Br)cc1)c1ccc(F)c(S(=O)(=O)NC2CCCCCC2)c1 |  | 9.44 µM (active) |
| O=C1NC2(CCN(C(=O)c3cccnc3)CC2)Oc2ccccc21 | 34.6% [at 43.1 µM] (inactive) |  |
| Cc1cccc(OCCSc2nc3ccc(NC(=O)c4cccs4)cc3s2)c1 |  | 9.44 µM (active) |
| CCOC(=O)C1CCN(C(=O)c2cc3c(n2C)CCN(Cc2ccccc2)C3)CC1 |  | 10.6 µM (active) |
| O=C1NC2(CN(Cc3ccc(F)cc3)C2)Oc2ccccc21 | -14.2% [at 43.1 µM] (inactive) |  |
| O=C(NCc1ccco1)c1ccc2c(c1)N(Cc1c(F)cccc1Cl)C(=O)c1ccccc1S2 |  | 13.3 µM (active) |
| Cc1c(CN2CC(Oc3ccccc3C(=O)NCc3ccccc3)C2)cnn1C |  | 4.22 µM (active) |
| CC1=C[C@@H](CNC2CC2)[C@H](C(C)C)C[C@H]1Cc1nnc(-c2ccc(C)cc2)o1 |  | 17.2 µM (active) |
| Cc1ccc(Nc2cc(=O)oc3ccccc23)c(C)c1 | -20.1% (inactive) |  |
| CCN(CC)c1ccc(C(=O)NCc2nnc3c(-c4nc(C(C)C)no4)cccn23)cc1 | -11.1% (inactive) |  |
| CN(C)Cc1c(O)ccc2oc(Cc3ccccc3)cc12 |  | 0.422 µM (active) |
| O=C(NCc1ccc(N2CCCC2)cc1)C1CCCN(c2cnn(Cc3ccccc3)c(=O)c2)C1 (stereo unspecified) |  | 10.6 µM (active) |
| c1ccc(Nc2nc(NCc3ccco3)c3ccccc3n2)cc1 |  | 1.68 µM (active) |
| COc1cccc(C(=O)N2CCC(N3C[C@H](O)C[C@H]3C(=O)N3CCc4ccccc4C3)CC2)c1 |  | 8.41 µM (active) |
| Cc1ccc(C(=O)Nc2ccc(OCc3cc(=O)n4c(C)csc4n3)cc2)cc1 | -7.09% (inactive) |  |
| Cc1ccc(NC(=O)c2cc(-c3ccc[nH]3)n[nH]2)cc1C | -25.4% (inactive) |  |
| CN1C(=O)C2(CCN(C(=O)c3ccn(C(C)(C)C)c3)CC2)c2ccccc21 | -35.1% (inactive) |  |
| CC(C)(Oc1nn(Cc2cccc(Cl)c2)c2ccccc12)C(=O)NCCN1CCOCC1 |  | 5.31 µM (active) |
| COc1cc(Cc2cnc(N)nc2N)cc(OC)c1OC | -3.03% (inactive) |  |
| COC(=O)c1ccccc1NC(=O)Cn1c(=O)n(CCCC(=O)NCc2ccccc2Cl)c(=O)c2ccccc21 | -14.9% (inactive) |  |
| Cc1nc2sc(C(c3ccco3)N3CCN(C(c4ccccc4)c4ccccc4)CC3)c(O)n2n1 (stereo unspecified) |  | 5.96 µM (active) |
| CN1CCC(Nc2ncc3ncnc(Nc4ccc(F)c(Cl)c4)c3n2)CC1 |  | 10.6 µM (active) |
| CC(=O)N1CCc2c(sc3c2c(=O)n(Cc2ccccc2)c(=O)n3CC(=O)NCC2CCCO2)C1 (stereo unspecified) | -20.3% (inactive) |  |

Source: PubChem BioAssay AID1347416 (National Center for Advancing Translational Sciences (NCATS), 2020)
